The record followed here is PubChem BioAssay (EPA / NIEHS).

The structures appear in SMILES notation. Records with an inconclusive call do not appear. Activity calls are given as the source filed them. The calls were made as follows, unless noted: active = hit-call score of the fitted dose curve at least 0.9, where 1 is the maximum; inactive = score below 0.9.

Nuclear receptor subfamily 4 group A member 2 (Homo sapiens), sequence (P43354 whole entry, looked up): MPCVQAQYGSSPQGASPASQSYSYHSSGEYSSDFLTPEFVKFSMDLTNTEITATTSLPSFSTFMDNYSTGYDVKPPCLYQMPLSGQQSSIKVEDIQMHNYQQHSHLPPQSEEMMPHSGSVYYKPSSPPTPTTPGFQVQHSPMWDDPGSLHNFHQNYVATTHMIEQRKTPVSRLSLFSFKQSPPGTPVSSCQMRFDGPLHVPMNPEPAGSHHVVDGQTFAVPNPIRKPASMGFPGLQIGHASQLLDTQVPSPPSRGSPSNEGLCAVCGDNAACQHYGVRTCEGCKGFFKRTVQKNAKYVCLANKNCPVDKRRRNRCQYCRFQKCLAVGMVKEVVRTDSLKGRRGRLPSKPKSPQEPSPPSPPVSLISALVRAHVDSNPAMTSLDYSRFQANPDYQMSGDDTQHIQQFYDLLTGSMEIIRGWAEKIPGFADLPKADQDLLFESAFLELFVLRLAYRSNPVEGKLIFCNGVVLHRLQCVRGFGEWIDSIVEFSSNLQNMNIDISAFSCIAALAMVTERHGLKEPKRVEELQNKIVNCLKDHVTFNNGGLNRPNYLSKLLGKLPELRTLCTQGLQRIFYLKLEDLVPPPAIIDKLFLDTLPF
Nuclear respiratory factor 1 (Homo sapiens), sequence (Q16656 whole entry, looked up): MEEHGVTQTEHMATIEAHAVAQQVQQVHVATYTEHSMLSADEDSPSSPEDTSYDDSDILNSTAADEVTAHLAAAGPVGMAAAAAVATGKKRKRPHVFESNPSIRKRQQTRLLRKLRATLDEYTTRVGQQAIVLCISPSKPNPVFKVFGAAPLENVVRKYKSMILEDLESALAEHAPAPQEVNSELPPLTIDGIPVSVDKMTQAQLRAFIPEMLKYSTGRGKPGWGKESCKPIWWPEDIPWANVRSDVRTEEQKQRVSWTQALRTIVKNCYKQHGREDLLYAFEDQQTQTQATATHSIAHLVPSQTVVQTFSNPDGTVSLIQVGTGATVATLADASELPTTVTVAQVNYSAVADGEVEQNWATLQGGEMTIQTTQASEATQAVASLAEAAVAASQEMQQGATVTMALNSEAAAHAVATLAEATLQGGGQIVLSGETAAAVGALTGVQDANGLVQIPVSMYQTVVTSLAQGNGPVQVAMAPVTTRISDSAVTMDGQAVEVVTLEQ
Transcriptional activator Myb (Homo sapiens), sequence (P10242 whole entry, looked up): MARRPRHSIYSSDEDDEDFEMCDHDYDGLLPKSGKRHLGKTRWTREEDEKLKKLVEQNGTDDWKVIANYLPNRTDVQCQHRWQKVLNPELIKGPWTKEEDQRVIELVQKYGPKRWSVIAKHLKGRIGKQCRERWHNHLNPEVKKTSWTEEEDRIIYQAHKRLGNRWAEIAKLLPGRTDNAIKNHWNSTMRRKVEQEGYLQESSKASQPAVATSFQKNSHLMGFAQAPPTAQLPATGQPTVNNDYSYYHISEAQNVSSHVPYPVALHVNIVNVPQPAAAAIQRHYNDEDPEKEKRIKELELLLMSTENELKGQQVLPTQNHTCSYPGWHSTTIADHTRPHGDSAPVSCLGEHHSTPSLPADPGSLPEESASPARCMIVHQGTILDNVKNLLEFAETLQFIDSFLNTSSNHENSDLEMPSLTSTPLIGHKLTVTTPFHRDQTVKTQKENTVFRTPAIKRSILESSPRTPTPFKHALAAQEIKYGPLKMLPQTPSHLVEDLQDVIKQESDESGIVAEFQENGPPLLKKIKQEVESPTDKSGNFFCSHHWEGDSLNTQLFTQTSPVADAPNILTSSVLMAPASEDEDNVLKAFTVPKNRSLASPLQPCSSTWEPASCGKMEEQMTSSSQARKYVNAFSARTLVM

One assay addresses Nuclear receptor subfamily 4 group A member 2 (Homo sapiens) (UniProt P43354). Put plainly: ATG_NURR1_TRANS: Attagene TRANS-FACTORIAL HepG2 Assay for human Nuclear Receptor Related Protein 1 (NURR1) (AID 2282985; active = hit-call score of the fitted dose curve at least 0.9, where 1 is the maximum). The following applies: HepG2 Attagene TRANS reporter, mRNA readout. The gist of the method: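 After 24 h chemical dosing, total RNA from transiently transfected HepG2 cells was reverse-transcribed and reporter cDNA PCR-amplified, FAM-labelled and analysed by capillary electrophoresis. Activity fitted in positive direction, DMSO as negative control.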
Take `Nc1cc([N+](=O)[O-])ccc1O`: the call was inactive.

`CCc1c(C)cc(N)c(CC)c1N`: the call was inactive.

Turning to `O=P(c1ccccc1)(c1ccccc1)c1ccccc1`, the call was inactive.

Consider `CCCCc1ccc(N)cc1`, for which the molecule was classed as inactive.

For `CCCCC(CC)COC(=O)/C=C\C(=O)OCC(CC)CCCC` (configuration not stated), the outcome was inactive.

Consider `COC(=O)OC`, for which the molecule was classed as inactive.

As for `O=C1OC2(c3cc(Br)c(O)c(Br)c3Oc3c2cc(Br)c(O)c3Br)c2c(Cl)c(Cl)c(Cl)c(Cl)c21`, the molecule was classed as inactive.

Turning to `C[Si](O[Si](C)(C)C)O[Si](C)(C)C`, the outcome was inactive.

With `CC(=O)OCC=Cc1ccccc1`, the result was inactive.

For the molecule `CCCCCCCCCCCCCCCCCC(=O)OCC(CC)CCCC` (configuration not stated), the outcome was inactive.

For orientation: AC50 means the concentration giving half of the maximal activity seen. For `C=C(C)C(=O)Nc1ccc(Cl)c(Cl)c1`, the concentration at half-maximal activity (AC50) was 69.8 µM (active).

Consider `COC(=O)c1ccc(C)cc1`, for which the molecule was classed as inactive.

For the molecule `O=C1c2ccccc2C(=O)N1SC1CCCCC1`, the molecule was called inactive.

`C=O`: the result was inactive.

As to `CC(C)c1ccc(C(C)C)cc1`, the call was inactive.

With `COCCOCCOCCOCCOCCO`, the molecule was classed as inactive.

Take `CNC[C@H](O)c1cccc(O)c1`: the molecule was called inactive.

Regarding `CC(C)c1cccc(O)c1`, the molecule was called inactive.

As for `CNC(=O)Oc1ccc2c(c1)[C@]1(C)CCN(C)[C@@H]1N2C`, the result was inactive.

The target of the next assay is Transcriptional activator Myb (Homo sapiens) (UniProt P10242). Put plainly: ATG_Myb_CIS: Attagene CIS-FACTORIAL HepG2 Assay for human Myeloblastosis (Myb) Proto-Oncogene Transcription Factor (AID 2282986). The note with it: HepG2 Attagene CIS-FACTORIAL Myb reporter transcription; actives raise or lower the signal. The gist of the method:
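Using HepG2 liver cells bearing transiently transfected cis-promoter reporter constructs, the assay measures induction or loss of reporter mRNA after 24 hours of dosing. Detection used fluorescently labeled RT-PCR products separated by capillary electrophoresis.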
`C=CC(C)(CCC=C(C)C)OC=O` (configuration not stated): the result was inactive.

Regarding `Nc1cc([N+](=O)[O-])ccc1O`, the result was inactive.

Take `CCc1c(C)cc(N)c(CC)c1N`: the molecule was classed as inactive.

Regarding `O=P(c1ccccc1)(c1ccccc1)c1ccccc1`, the molecule was called inactive.

Turning to `CCCCc1ccc(N)cc1`, the outcome was inactive.

With `CCCCC(CC)COC(=O)/C=C\C(=O)OCC(CC)CCCC` (configuration not stated), the outcome was inactive.

For the molecule `CCCCOCCOCCSC#N`, the result was inactive.

For the molecule `COC(=O)OC`, the molecule was classed as inactive.

Regarding `Clc1sc(Cl)c(Cl)c1Cl`, the molecule was called inactive.

Turning to `O=C1OC2(c3cc(Br)c(O)c(Br)c3Oc3c2cc(Br)c(O)c3Br)c2c(Cl)c(Cl)c(Cl)c(Cl)c21`, the result was inactive.

`CN(C)CCCN`: the call was inactive.

With `CC1(C)OC[C@@H]2O[C@@]3(C(=O)O)OC(C)(C)O[C@H]3[C@@H]2O1`, the molecule was called inactive.

Turning to `C[Si](O[Si](C)(C)C)O[Si](C)(C)C`, the molecule was called inactive.

`Cc1ccc(C=O)s1`: the call was inactive.

As for `CC(CCO)CCCC(C)(C)O` (configuration not stated), the outcome was inactive.

`CC(=O)OCC=Cc1ccccc1`: the molecule was called inactive.

`CC1=CCC2C(C1)C2(C)C` (configuration not stated): the molecule was called inactive.

Regarding `CCCC(C)C=O` (configuration not stated), the call was inactive.

As to `CCCCCCCCCCCCCCCCCC(=O)OCC(CC)CCCC` (configuration not stated), the result was inactive.

As to `NCCNCCN`, the molecule was called inactive.

Consider `C=C(C)C(=O)Nc1ccc(Cl)c(Cl)c1`, for which the result was inactive.

Regarding `COC(=O)c1ccc(C)cc1`, the molecule was classed as inactive.

On to `Nc1cccc(S(=O)(=O)c2cccc(N)c2)c1`, for which the molecule was classed as inactive.

For `O=C1c2ccccc2C(=O)N1SC1CCCCC1`, the molecule was classed as inactive.

In the case of `CCCC(=O)C(C)=O`, the molecule was classed as inactive.

`C=O`: the molecule was called inactive.

Consider `NNc1nc(-c2ccc(N)cc2)cs1`, for which the result was inactive.

With `CC(C)c1ccc(C(C)C)cc1`, the result was inactive.

Turning to `Cc1ccc(Nc2ccc(O)c3c2C(=O)c2ccccc2C3=O)cc1`, the call was inactive.

Consider `COCCOCCOCCOCCOCCO`, for which the result was inactive.

Take `Cc1ccc2sc3cccc(C)c3c2c1`: the outcome was inactive.

With `CNC[C@H](O)c1cccc(O)c1`, the call was inactive.

Turning to `CC(C)c1cccc(O)c1`, the molecule was classed as inactive.

With `CCCCCC(=O)OCCc1ccccc1`, the outcome was inactive.

For `COc1ccc(OC)c(OC)c1`, the call was inactive.

As to `CCOC(=S)SSC(=S)OCC`, the call was inactive.

The target of another assay is Nuclear respiratory factor 1 (Homo sapiens) (UniProt Q16656). The assay is described as follows: ATG_NRF1_CIS: Attagene CIS-FACTORIAL HepG2 Assay for human Nuclear Respiratory Factor 1 (NRF1) Orphan Gene (AID 2282987). The following applies: HepG2 NRF1 cis-element reporter, Attagene multiplex; actives raise or lower the signal. The gist of the method:
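Reporter mRNA induction or loss in HepG2 cells after 24 h dosing; cis-regulated reporter constructs report endogenous transcription-factor activity. Quantified by RT-PCR/capillary electrophoresis fluorescence, DMSO-referenced.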
For the molecule `C=CC(C)(CCC=C(C)C)OC=O` (configuration not stated), the result was inactive.

`Nc1cc([N+](=O)[O-])ccc1O`: the molecule was called inactive.

In the case of `CCc1c(C)cc(N)c(CC)c1N`, the outcome was inactive.

For `O=P(c1ccccc1)(c1ccccc1)c1ccccc1`, the call was inactive.

Take `CCCCc1ccc(N)cc1`: the outcome was inactive.

For the molecule `O=S(=O)(O)c1cccc2c(S(=O)(=O)O)cccc12`, the outcome was inactive.

For the molecule `CCCCC(CC)COC(=O)/C=C\C(=O)OCC(CC)CCCC` (configuration not stated), the result was inactive.

Consider `CCCCOCCOCCSC#N`, for which the result was inactive.

As for `COC(=O)OC`, the outcome was inactive.

With `Clc1sc(Cl)c(Cl)c1Cl`, the call was inactive.

`O=C1OC2(c3cc(Br)c(O)c(Br)c3Oc3c2cc(Br)c(O)c3Br)c2c(Cl)c(Cl)c(Cl)c(Cl)c21`: the call was inactive.

As to `CN(C)CCCN`, the outcome was inactive.

Consider `CC1(C)OC[C@@H]2O[C@@]3(C(=O)O)OC(C)(C)O[C@H]3[C@@H]2O1`, for which the molecule was classed as inactive.

For the molecule `C[Si](O[Si](C)(C)C)O[Si](C)(C)C`, the molecule was called inactive.

Consider `CC(CCO)CCCC(C)(C)O` (configuration not stated), for which the result was inactive.

For the molecule `CC(=O)OCC=Cc1ccccc1`, the call was inactive.

Regarding `CC1=CCC2C(C1)C2(C)C` (configuration not stated), the molecule was called inactive.

For the molecule `CCCC(C)C=O` (configuration not stated), the result was inactive.

Consider `NCCNCCN`, for which the call was inactive.

Take `C=C(C)C(=O)Nc1ccc(Cl)c(Cl)c1`: the molecule was classed as inactive.

As for `COC(=O)c1ccc(C)cc1`, the outcome was inactive.

Turning to `Nc1cccc(S(=O)(=O)c2cccc(N)c2)c1`, the molecule was classed as inactive.

For `O=C1c2ccccc2C(=O)N1SC1CCCCC1`, the outcome was inactive.

For `C=O`, the molecule was classed as inactive.

With `NNc1nc(-c2ccc(N)cc2)cs1`, the molecule was called inactive.

For the molecule `COCCOCCOCCOCCOCCO`, the molecule was classed as inactive.

For the molecule `Cc1ccc2sc3cccc(C)c3c2c1`, the call was inactive.

On to `CNC[C@H](O)c1cccc(O)c1`, for which the outcome was inactive.

As for `CCCCCC(=O)OCCc1ccccc1`, the call was inactive.

Turning to `COc1ccc(OC)c(OC)c1`, the result was inactive.

For `CNC(=O)Oc1ccc2c(c1)[C@]1(C)CCN(C)[C@@H]1N2C`, the molecule was called inactive.

`CCOC(=S)SSC(=S)OCC`: the result was inactive.
